# Data from PubChem BioAssay (EPA / NIEHS).
# Results filed as inconclusive are left out. Calls of active or inactive are those of the source. The calls were made as follows, unless noted: active = hit-call score of the fitted dose curve at least 0.9, where 1 is the maximum; inactive = score below 0.9.
# How the values were obtained:
# [1] = ATG_TAL_CIS: Attagene CIS-FACTORIAL HepG2 Assay for human TAL Basal Promoter (AID 2282966); conditions: HepG2 Attagene cis-factorial TAL promoter reporter; actives raise or lower the signal;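 also: background control endpoint measuring basal TAL promoter reporter mRNA not a specific factor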
# How it was run: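 In this cell-based multiplex, HepG2 liver cells bearing cis-promoter reporter constructs are dosed for 24 hours. Total RNA is reverse-transcribed and amplified, labelled fragments are sized by capillary electrophoresis, and signal changes are fitted bidirectionally versus DMSO.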
# [2] = ATG_TGFb_CIS: Attagene CIS-FACTORIAL HepG2 Assay for human Transforming Growth Factor (TGF) (AID 2282967); conditions: HepG2 Attagene CIS TGFb reporter, mRNA transcription; actives raise or lower the signal
# How it was run: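 Liver HepG2 line, cis-factorial reporter panel, 24 h dosing. Quantitation: RT-PCR products labeled with 6-FAM, cut with HpaI, resolved by capillary electrophoresis; DMSO-referenced bidirectional analysis.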
# [3] = ATG_VDRE_CIS: Attagene CIS-FACTORIAL HepG2 Assay for human Vitamin D Receptor Element (VDRE) (AID 2282968); conditions: HepG2 VDRE cis-reporter transcription, actives raise or lower the signal
# How it was run: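 RT-PCR/CE readout of reporter mRNA; HepG2, transient transfection, 24 h dosing; DMSO baseline; bidirectional analysis.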
# [4] = molecular target: Estrogen receptor (Homo sapiens) (UniProt P03372); assay: ATG_ERa_TRANS: Attagene TRANS-FACTORIAL HepG2 Assay for human Estrogen Receptor alpha (ERa) (AID 2282970; active = hit-call score of the fitted dose curve at least 0.9, where 1 is the maximum); conditions: HepG2 Attagene TRANS ERa GAL4 reporter, mRNA
# Chain of Estrogen receptor (Homo sapiens) (P03372 whole entry, looked up, the tested form may be a part): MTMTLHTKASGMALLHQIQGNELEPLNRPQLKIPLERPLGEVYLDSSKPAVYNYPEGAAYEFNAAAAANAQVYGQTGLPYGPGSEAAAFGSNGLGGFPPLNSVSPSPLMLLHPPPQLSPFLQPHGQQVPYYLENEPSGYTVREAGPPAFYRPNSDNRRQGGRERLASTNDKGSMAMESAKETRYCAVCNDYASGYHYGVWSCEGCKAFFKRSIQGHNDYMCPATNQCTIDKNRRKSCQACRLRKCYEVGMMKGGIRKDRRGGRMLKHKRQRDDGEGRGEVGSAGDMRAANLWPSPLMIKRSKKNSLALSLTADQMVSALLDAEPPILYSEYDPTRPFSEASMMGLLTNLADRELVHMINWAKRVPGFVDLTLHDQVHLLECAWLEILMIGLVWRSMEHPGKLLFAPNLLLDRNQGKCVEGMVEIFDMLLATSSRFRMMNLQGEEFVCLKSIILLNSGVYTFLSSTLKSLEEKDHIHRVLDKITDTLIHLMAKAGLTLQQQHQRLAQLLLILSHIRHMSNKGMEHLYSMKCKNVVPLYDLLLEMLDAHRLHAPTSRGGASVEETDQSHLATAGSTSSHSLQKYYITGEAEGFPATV
# How it was run: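 After 24 h of compound treatment, RNA from HepG2 cells bearing transfected GAL4-UAS reporter constructs is converted to cDNA, amplified and fluorescently labelled. Capillary electrophoresis resolves the ERa-linked reporter; DMSO serves as negative control.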
# [5] = molecular target: Steroid hormone receptor ERR1 (Homo sapiens) (UniProt P11474); assay: ATG_ERRa_TRANS: Attagene TRANS-FACTORIAL HepG2 Assay for human Estrogen-Related Receptor alpha (ERRa) (AID 2282971; active = hit-call score of the fitted dose curve at least 0.9, where 1 is the maximum); conditions: HepG2 Attagene TRANS reporter, ERRa transactivation
# Chain of Steroid hormone receptor ERR1 (Homo sapiens) (P11474 whole entry, looked up, the tested form may be a part): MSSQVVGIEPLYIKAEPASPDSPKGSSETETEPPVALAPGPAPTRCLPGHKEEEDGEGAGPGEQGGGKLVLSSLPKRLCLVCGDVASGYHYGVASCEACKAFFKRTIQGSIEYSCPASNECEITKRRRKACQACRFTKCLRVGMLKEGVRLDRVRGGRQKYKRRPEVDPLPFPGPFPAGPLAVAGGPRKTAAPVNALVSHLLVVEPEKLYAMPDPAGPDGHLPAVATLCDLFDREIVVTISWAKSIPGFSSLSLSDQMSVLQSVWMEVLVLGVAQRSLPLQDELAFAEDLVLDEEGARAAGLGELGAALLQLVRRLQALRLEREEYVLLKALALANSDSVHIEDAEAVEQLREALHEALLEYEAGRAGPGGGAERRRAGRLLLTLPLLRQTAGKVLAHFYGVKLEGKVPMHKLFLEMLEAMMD
# How it was run: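 Transfected HepG2, 24 h dosing, ERRa-Gal4 chimera driving GAL4-UAS reporter. Readout: reporter mRNA via RT-PCR plus capillary electrophoresis (fluorescence). Positive direction vs DMSO control.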
# [6] = molecular target: X-box-binding protein 1 (Homo sapiens) (UniProt P17861); assay: ATG_Xbp1_CIS: Attagene CIS-FACTORIAL HepG2 Assay for human X-box Binding Protein 1 (XBP1) (AID 2282972); conditions: HepG2 XBP1 cis-element reporter, Attagene multiplex; actives raise or lower the signal
# Chain of X-box-binding protein 1 (Homo sapiens) (P17861 whole entry, looked up): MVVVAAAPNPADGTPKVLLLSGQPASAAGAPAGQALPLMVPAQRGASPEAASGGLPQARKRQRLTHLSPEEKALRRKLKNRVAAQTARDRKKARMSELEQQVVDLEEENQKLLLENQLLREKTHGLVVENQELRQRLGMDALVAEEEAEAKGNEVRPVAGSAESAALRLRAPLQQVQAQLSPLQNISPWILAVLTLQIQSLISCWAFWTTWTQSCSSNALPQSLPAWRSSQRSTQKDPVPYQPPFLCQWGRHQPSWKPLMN
# How it was run: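 After a 24-hour chemical exposure of HepG2 cells carrying cis-regulated reporters, reporter mRNA levels are assessed. Quantification uses RT-PCR, 6-FAM labelling and capillary electrophoresis. Gain- or loss-of-signal is fitted against DMSO.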
# [7] = ATG_M_19_TRANS: Attagene TRANS-FACTORIAL HepG2 Assay for M19 Transcription Factor (Internal Marker) (AID 2282974; active = hit-call score of the fitted dose curve at least 0.9, where 1 is the maximum); conditions: HepG2 Attagene TRANS-FACTORIAL M19 internal marker reporter
# How it was run: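 Cells: human HepG2, transiently transfected with multiplexed reporter transcription units. Exposure: 24 h. Detection: RT-PCR of reporter mRNA with capillary electrophoresis. Analysis: gain-of-signal vs DMSO.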
# [8] = ATG_GAL4_TRANS: Attagene TRANS-FACTORIAL HepG2 Assay for GAL4 (Internal Marker) (AID 2282976; active = hit-call score of the fitted dose curve at least 0.9, where 1 is the maximum); conditions: HepG2 Attagene TRANS GAL4 internal marker reporter
# How it was run: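 RT-PCR/capillary electrophoresis readout of reporter mRNA. HepG2, transient MRTU transfection (GAL4-UAS reporters), 24 h compound exposure. Background-control endpoint, positive direction vs DMSO baseline.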
# [9] = molecular target: Nuclear receptor subfamily 1 group I member 3 (Homo sapiens) (UniProt Q14994); assay: ATG_CAR_TRANS: Attagene TRANS-FACTORIAL HepG2 Assay for human Constitutive Androstane Receptor (CAR) (AID 2282969; active = hit-call score of the fitted dose curve at least 0.9, where 1 is the maximum;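 also: activators raise reporter mRNA above DMSO so AC50 marks induction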); conditions: HepG2 Attagene TRANS-FACTORIAL CAR reporter
# Chain of Nuclear receptor subfamily 1 group I member 3 (Homo sapiens) (Q14994 whole entry, looked up, the tested form may be a part): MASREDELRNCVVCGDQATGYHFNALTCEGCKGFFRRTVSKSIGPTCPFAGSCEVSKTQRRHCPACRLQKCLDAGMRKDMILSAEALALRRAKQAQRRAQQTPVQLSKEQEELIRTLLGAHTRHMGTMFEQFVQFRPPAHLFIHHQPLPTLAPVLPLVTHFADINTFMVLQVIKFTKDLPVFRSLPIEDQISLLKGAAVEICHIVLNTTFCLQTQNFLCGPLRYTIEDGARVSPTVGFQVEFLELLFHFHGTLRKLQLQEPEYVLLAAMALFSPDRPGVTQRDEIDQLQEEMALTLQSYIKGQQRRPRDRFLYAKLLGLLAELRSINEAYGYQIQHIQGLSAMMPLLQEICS
# How it was run: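 HepG2 cells transiently transfected with multiplexed GAL4-UAS reporter units expressing chimeric NR-Gal4 proteins; compound exposure 24 h. Reporter mRNA measured by RT-PCR, 6-FAM labelling, HpaI digestion and capillary electrophoresis; gain-of-signal fitted against DMSO baseline.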
# [10] = molecular target: Estrogen-related receptor gamma (Homo sapiens) (UniProt P62508); assay: ATG_ERRg_TRANS: Attagene TRANS-FACTORIAL HepG2 Assay for human Estrogen-Related Receptor gamma (ERRg) (AID 2282977; active = hit-call score of the fitted dose curve at least 0.9, where 1 is the maximum;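 also: hits increase reporter signal over DMSO so potencies reflect activators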); conditions: HepG2 Attagene TRANS reporter, ERRg transactivation
# Chain of Estrogen-related receptor gamma (Homo sapiens) (P62508 whole entry, looked up, the tested form may be a part): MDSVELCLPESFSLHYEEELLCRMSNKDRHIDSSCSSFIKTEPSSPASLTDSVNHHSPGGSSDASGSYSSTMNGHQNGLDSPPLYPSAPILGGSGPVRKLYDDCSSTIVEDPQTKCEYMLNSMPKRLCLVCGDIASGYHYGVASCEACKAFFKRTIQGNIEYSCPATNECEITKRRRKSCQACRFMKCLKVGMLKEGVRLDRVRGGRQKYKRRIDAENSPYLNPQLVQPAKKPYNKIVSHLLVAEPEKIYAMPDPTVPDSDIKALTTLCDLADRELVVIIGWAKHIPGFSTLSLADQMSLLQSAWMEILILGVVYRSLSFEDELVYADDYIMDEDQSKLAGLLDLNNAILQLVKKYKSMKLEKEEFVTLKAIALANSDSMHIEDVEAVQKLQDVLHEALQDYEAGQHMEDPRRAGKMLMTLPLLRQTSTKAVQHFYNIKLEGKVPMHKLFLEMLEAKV
# How it was run: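 Transfect HepG2 with multiple GAL4-UAS reporter transcription units; dose chemicals 24 h; isolate RNA, reverse-transcribe with oligo(dT), PCR-amplify, label with 6-FAM, digest with HpaI; size fragments by capillary electrophoresis. DMSO serves as negative control.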
Compound,outcome [1],outcome [2],outcome [3],outcome [4],outcome [5],outcome [6],outcome [7],outcome [8],outcome [9],AC50 [3],AC50 [6],outcome [10]
CC/C(=C\C(=N/O)C(N)=O)C(C)[N+](=O)[O-] (stereo unspecified),inactive,inactive,inactive,inactive,inactive,inactive,inactive,inactive,,,,
CN(C)c1ccc(N=NS(=O)(=O)O)cc1,inactive,inactive,inactive,,,inactive,,inactive,inactive,,,
Nc1nc2ncc(CNc3ccc(C(=O)N[C@@H](CCC(=O)O)C(=O)O)cc3)nc2c(=O)[nH]1,inactive,inactive,inactive,,,inactive,inactive,inactive,inactive,,,
Cc1c(-c2cccnc2)c2ccccc2n1CCCCC(=O)O,inactive,inactive,inactive,,,inactive,inactive,,inactive,,,
O=C(O)CCN(C1(C(=O)NO)CCCC1)S(=O)(=O)c1ccc(Oc2ccc(F)cc2)cc1,inactive,inactive,inactive,,,inactive,inactive,,inactive,,,
CCCC(=O)OCC,inactive,inactive,inactive,,,inactive,inactive,,inactive,,,
O=c1n(CC2CO2)c(=O)n(CC2CO2)c(=O)n1CC1CO1 (stereo unspecified),inactive,inactive,,inactive,,,,,inactive,100 µM (active),74.9 µM (active),
Clc1nc(Cl)c(Cl)c(Cl)c1Cl,inactive,inactive,inactive,,,inactive,inactive,inactive,inactive,,,inactive
CCCCCCCCCCCCc1ccccc1,inactive,inactive,inactive,,,inactive,,,inactive,,,inactive
Cc1ccc(C)c(O)c1,inactive,inactive,inactive,,,inactive,,,inactive,,,
Cc1ccc(S(=O)(=O)O)cc1C,inactive,inactive,inactive,inactive,,inactive,inactive,,inactive,,,
COc1cccc(-c2ccc(/C=C\CN3CCCCCC3)cc2Cl)c1,inactive,inactive,,inactive,,inactive,inactive,,inactive,6.94 µM (active),,inactive
CC(C)CCCCCCCOC(=O)CCCCC(=O)OCCCCCCCC(C)C,inactive,inactive,inactive,,,inactive,inactive,inactive,inactive,,,
